# How the values were obtained:
# Assay in all cases: DAPPL (digital affinity profiling via proximity ligation, sequencing); 10 mM Tris-HCl pH 7.5, 50 mM NaCl, 1 mM DTT, 4% glycerol, room temperature, 30 min; GST-TFs on glutathione beads, 16-mer random dsDNA library, 0.1% formaldehyde crosslink after washing; high values mean tight binding
# FEV = target: T1, FEV (Homo sapiens, UniProt Q99581 1-238); conditions: protein: recombinant; tags: N-terminal GST; dsDNA, one strand shown
# T1 sequence: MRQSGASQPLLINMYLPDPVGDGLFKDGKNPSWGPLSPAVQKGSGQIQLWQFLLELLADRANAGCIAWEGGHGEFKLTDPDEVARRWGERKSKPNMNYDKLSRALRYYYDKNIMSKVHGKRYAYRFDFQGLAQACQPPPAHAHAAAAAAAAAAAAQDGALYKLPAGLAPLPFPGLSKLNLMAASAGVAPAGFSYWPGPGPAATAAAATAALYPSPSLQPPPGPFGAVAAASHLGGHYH
# How it was run: (§1)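 Binding signal is given per hexamer as its read frequency for a factor divided by its frequency in the tag-only sample. GST-fused human transcription factors were expressed in yeast, captured on glutathione beads, barcoded with DNA and pooled with that sample, then incubated with 200 nmole of a 16-mer random double-stranded DNA library in Tris/NaCl/DTT/glycerol buffer for 30 min at room temperature. The pools were then washed, crosslinked, proximity-ligated, amplified by PCR and sequenced on an Illumina NextSeq500.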
# ETV5 = ETV5 (Homo sapiens, UniProt P41161 1-510); conditions: protein: recombinant; tags: N-terminal GST; dsDNA, one strand shown
# How it was run: as §1
# HSF1 = HSF1 (Homo sapiens, UniProt Q00613 1-529); conditions: protein: recombinant; tags: N-terminal GST; chain copies: 3; dsDNA, one strand shown
# How it was run: as §1
# SPIC = target: T2, SPIC (Homo sapiens, UniProt Q8N5J4 1-248); conditions: protein: recombinant; tags: N-terminal GST; dsDNA, one strand shown
# T2 sequence: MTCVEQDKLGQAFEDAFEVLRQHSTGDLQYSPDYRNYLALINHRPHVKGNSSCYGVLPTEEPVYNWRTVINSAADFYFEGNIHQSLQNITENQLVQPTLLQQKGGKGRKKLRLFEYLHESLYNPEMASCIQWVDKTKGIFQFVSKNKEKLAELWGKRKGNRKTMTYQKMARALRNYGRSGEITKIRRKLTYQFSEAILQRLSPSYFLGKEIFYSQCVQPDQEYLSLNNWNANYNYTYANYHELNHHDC
# How it was run: as §1
# ELF4 = ELF4 (Homo sapiens, UniProt Q99607 1-663); conditions: protein: recombinant; tags: N-terminal GST; dsDNA, one strand shown
# How it was run: as §1
# ELK4 = target: T3, ELK4 (Homo sapiens, UniProt P28324-2 1-405); conditions: protein: recombinant; tags: N-terminal GST; dsDNA, one strand shown
# T3 sequence: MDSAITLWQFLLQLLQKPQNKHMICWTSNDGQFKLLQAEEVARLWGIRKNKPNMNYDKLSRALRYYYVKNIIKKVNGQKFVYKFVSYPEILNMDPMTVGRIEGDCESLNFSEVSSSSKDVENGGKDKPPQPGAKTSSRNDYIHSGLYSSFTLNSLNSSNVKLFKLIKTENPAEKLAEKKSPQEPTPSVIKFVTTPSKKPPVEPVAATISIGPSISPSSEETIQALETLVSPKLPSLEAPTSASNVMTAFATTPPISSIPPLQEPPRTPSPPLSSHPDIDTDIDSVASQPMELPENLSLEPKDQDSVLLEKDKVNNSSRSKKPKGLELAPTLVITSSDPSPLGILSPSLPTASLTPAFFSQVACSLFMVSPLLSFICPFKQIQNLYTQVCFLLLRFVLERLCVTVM
# How it was run: as §1
# ETV2 = target: T4, ETV2 (Homo sapiens, UniProt O00321 1-342); conditions: protein: recombinant; tags: N-terminal GST; dsDNA, one strand shown
# T4 sequence: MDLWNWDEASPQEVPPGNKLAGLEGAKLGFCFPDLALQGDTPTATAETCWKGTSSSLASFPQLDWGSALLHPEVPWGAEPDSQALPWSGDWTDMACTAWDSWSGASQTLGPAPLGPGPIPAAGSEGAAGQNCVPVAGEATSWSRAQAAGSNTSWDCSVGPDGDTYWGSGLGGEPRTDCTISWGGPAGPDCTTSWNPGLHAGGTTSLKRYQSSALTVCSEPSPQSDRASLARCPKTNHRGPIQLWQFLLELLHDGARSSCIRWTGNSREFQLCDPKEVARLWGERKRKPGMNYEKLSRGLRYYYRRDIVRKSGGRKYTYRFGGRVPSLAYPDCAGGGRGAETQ
# How it was run: as §1
# ELF3 = target: T5, ELF3 (Homo sapiens, UniProt P78545 1-371); conditions: protein: recombinant; tags: N-terminal GST; dsDNA, one strand shown
# T5 sequence: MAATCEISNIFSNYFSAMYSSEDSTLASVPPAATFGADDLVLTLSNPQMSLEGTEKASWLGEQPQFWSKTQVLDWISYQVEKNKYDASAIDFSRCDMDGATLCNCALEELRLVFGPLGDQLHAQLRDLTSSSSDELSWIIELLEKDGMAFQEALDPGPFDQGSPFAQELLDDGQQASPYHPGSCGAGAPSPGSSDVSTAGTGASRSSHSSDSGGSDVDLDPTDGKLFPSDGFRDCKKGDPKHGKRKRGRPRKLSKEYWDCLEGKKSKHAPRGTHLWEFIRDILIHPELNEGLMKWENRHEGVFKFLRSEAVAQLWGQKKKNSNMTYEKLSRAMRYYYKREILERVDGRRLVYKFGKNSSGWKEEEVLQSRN
# How it was run: as §1
# CRX = CRX (Homo sapiens, UniProt O43186 1-299); conditions: protein: recombinant; tags: N-terminal GST; dsDNA, one strand shown
# How it was run: as §1
# ETV1 = ETV1 (Homo sapiens, UniProt P50549 1-477); conditions: protein: recombinant; tags: N-terminal GST; dsDNA, one strand shown
# How it was run: as §1
# ERF = target: T6, ERF (Homo sapiens, UniProt P50548 1-548); conditions: protein: recombinant; tags: N-terminal GST; dsDNA, one strand shown
# T6 sequence: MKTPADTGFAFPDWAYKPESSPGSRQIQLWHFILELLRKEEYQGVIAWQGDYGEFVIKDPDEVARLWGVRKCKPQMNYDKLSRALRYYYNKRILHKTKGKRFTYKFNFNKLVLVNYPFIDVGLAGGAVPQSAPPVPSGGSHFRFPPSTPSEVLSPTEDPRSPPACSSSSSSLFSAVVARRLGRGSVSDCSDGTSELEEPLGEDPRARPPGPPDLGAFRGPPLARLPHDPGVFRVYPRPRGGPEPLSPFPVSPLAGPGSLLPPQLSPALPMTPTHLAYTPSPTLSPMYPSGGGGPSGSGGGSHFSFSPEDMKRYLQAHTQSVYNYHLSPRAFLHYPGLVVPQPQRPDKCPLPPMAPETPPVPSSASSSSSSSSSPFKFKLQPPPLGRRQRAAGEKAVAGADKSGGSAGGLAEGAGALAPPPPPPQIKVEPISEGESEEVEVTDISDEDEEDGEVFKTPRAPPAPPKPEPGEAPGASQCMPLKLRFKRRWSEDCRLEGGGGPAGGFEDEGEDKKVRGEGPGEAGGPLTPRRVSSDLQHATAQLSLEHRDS
# How it was run: as §1
# ETV3L = target: T7, ETV3L (Homo sapiens, UniProt Q6ZN32 1-361); conditions: protein: recombinant; tags: N-terminal GST; dsDNA, one strand shown
# T7 sequence: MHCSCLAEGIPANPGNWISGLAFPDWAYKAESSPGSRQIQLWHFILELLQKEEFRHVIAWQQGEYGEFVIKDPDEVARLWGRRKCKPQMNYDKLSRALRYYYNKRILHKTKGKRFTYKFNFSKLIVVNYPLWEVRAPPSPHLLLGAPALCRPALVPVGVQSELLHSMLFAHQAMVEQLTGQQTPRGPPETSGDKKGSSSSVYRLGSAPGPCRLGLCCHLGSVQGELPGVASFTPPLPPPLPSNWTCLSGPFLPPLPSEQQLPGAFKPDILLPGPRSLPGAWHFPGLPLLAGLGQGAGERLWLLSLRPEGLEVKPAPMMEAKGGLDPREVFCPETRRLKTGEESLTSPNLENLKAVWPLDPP
# How it was run: as §1
# ETS2 = target: T8, ETS2 (Homo sapiens, UniProt P15036 1-469); conditions: protein: recombinant; tags: N-terminal GST; dsDNA, one strand shown
# T8 sequence: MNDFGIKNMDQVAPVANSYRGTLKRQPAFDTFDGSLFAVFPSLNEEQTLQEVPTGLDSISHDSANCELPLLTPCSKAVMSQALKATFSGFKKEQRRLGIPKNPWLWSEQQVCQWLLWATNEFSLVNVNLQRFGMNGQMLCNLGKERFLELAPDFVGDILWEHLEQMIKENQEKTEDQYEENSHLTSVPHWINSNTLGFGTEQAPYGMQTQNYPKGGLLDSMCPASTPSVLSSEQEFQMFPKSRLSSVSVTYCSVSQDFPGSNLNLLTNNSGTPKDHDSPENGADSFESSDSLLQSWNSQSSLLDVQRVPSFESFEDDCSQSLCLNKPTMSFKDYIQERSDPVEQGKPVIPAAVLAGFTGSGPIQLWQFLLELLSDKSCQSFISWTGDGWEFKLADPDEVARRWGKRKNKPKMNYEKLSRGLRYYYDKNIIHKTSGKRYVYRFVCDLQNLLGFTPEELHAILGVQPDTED
# How it was run: as §1
# SPDEF = target: T9, SPDEF (Homo sapiens, UniProt O95238 1-335); conditions: protein: recombinant; tags: N-terminal GST; dsDNA, one strand shown
# T9 sequence: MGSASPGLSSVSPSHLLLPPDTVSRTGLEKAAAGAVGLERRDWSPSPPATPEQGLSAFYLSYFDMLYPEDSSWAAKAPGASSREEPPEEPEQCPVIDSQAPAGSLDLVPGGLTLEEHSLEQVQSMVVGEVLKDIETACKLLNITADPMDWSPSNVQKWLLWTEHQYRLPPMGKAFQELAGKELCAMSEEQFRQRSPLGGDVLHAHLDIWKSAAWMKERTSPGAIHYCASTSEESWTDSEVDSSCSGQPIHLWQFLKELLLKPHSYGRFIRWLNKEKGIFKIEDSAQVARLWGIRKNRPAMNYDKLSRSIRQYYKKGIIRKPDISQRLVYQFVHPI
# How it was run: as §1
# ETV7 = target: T10, ETV7 (Homo sapiens, UniProt Q9Y603 1-341); conditions: protein: recombinant; tags: N-terminal GST; dsDNA, one strand shown
# T10 sequence: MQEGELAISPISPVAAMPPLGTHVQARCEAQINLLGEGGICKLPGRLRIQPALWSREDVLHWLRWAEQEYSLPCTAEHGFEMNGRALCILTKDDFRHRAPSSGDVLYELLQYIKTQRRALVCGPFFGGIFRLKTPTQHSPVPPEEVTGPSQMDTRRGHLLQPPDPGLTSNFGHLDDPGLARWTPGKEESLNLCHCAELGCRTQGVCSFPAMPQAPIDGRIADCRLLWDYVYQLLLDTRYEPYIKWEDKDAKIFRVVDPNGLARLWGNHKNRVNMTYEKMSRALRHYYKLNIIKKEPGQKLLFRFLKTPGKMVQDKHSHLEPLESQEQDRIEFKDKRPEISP
# How it was run: as §1
# ELF5 = target: T11, ELF5 (Homo sapiens, UniProt Q9UKW6-2 1-255); conditions: protein: recombinant; tags: N-terminal GST; dsDNA, one strand shown
# T11 sequence: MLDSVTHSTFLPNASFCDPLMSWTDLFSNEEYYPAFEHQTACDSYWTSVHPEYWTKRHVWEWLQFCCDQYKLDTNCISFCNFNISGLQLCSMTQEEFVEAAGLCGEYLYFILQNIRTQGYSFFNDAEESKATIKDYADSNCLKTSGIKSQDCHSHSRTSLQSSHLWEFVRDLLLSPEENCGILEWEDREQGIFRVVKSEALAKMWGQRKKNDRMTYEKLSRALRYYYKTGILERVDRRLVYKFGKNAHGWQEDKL
# How it was run: as §1
# ETV3 = target: T12, ETV3 (Homo sapiens, UniProt P41162-2 1-143); conditions: protein: recombinant; tags: N-terminal GST; dsDNA, one strand shown
# T12 sequence: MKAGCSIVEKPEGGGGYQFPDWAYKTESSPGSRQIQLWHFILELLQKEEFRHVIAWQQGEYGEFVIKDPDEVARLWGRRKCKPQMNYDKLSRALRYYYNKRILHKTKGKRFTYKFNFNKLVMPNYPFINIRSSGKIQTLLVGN
# How it was run: as §1
# ETV6 = ETV6 (Homo sapiens, UniProt P41212 1-452); conditions: protein: recombinant; tags: N-terminal GST; dsDNA, one strand shown
# How it was run: as §1
# Sequence of ETV6 (P41212 whole entry): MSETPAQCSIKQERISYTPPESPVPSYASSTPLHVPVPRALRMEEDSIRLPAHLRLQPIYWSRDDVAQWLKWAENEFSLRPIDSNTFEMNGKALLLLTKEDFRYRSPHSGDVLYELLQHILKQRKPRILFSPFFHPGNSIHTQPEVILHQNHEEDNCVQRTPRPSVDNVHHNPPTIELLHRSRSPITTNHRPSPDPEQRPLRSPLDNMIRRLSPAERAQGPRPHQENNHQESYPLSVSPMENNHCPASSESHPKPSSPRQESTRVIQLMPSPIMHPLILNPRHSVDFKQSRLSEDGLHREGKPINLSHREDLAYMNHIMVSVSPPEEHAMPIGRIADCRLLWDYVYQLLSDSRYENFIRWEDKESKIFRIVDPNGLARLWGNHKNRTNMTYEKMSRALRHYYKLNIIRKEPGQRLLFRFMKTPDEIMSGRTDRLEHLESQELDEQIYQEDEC
# Sequence of HSF1 (Q00613 whole entry): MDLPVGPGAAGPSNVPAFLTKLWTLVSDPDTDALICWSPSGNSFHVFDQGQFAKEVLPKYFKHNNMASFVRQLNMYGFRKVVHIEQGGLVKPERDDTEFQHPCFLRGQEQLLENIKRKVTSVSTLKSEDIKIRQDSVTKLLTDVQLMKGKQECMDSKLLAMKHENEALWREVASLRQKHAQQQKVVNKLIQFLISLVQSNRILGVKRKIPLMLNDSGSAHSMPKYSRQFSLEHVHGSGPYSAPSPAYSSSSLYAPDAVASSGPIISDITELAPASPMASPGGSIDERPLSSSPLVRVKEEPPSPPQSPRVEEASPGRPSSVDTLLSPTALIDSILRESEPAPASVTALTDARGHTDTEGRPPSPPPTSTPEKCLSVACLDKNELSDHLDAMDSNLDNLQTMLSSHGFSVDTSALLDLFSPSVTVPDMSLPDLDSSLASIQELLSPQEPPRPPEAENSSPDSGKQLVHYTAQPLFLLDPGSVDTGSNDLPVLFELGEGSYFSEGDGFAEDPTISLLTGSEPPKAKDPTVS
# Sequence of CRX (O43186 whole entry): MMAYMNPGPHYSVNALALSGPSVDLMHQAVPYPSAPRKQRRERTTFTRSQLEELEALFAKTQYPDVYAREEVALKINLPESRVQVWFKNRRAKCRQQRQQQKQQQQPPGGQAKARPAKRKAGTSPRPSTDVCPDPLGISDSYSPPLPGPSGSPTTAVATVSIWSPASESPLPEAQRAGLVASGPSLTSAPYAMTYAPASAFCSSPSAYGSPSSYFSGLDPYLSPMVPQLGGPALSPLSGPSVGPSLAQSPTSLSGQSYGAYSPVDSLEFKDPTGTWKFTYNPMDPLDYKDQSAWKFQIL
# Sequence of ELF4 (Q99607 whole entry): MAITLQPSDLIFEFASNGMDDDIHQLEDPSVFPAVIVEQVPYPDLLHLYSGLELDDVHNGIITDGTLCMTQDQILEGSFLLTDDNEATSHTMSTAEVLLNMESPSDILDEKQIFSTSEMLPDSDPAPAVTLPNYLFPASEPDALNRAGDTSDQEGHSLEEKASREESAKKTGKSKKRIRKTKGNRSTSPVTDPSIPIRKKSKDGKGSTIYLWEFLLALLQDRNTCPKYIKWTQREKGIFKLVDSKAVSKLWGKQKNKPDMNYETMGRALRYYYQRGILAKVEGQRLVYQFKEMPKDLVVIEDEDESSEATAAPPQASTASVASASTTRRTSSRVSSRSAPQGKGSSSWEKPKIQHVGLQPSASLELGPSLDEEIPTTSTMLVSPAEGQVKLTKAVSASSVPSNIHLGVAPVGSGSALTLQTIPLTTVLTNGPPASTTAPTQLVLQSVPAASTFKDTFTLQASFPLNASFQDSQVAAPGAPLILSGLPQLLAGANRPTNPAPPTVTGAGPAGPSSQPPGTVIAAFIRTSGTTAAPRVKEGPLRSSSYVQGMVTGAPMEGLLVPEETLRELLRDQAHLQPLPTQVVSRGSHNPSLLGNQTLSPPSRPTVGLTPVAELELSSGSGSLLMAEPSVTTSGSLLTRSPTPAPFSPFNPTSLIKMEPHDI
# Sequence of ETV1 (P50549 whole entry): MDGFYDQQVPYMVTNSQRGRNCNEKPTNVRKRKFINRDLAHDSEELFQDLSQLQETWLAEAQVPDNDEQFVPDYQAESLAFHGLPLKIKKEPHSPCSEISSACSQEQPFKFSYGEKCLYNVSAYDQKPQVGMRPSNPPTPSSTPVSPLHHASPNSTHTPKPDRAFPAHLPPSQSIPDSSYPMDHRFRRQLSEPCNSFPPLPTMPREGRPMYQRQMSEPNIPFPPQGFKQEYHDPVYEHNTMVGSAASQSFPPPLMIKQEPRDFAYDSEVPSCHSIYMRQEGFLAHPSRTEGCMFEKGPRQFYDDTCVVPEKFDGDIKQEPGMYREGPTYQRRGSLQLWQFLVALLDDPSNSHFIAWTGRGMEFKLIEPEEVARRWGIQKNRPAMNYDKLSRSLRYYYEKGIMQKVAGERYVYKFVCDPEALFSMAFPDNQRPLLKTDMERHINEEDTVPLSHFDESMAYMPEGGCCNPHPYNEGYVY
# Sequence of ETV5 (P41161 whole entry): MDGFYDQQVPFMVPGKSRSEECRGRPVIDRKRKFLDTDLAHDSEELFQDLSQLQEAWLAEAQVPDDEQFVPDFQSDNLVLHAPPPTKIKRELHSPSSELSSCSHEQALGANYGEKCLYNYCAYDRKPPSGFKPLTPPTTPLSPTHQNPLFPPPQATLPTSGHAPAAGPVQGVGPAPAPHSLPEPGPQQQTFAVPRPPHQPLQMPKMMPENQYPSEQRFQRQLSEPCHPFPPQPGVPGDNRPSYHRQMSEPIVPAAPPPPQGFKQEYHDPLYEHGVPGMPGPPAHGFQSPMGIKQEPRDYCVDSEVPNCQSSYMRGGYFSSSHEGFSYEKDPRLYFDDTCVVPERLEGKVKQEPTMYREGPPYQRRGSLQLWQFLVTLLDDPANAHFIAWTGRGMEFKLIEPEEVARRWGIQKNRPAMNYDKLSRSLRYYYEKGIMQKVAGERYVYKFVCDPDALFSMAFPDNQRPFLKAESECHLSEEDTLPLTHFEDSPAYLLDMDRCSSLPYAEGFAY
sequence,measurement,setting,value
GTATAA,binding signal,FEV,"1.01 fold enrichment (6-mer frequency, TF over GST control)"
same,binding signal,ETV5,"1.1 fold enrichment (6-mer frequency, TF over GST control)"
same,binding signal,HSF1,"1.16 fold enrichment (6-mer frequency, TF over GST control)"
same,binding signal,SPIC,"1.07 fold enrichment (6-mer frequency, TF over GST control)"
same,binding signal,ELF4,"1.05 fold enrichment (6-mer frequency, TF over GST control)"
same,binding signal,ELK4,"1.08 fold enrichment (6-mer frequency, TF over GST control)"
same,binding signal,ETV2,"1.18 fold enrichment (6-mer frequency, TF over GST control)"
same,binding signal,ELF3,"1.14 fold enrichment (6-mer frequency, TF over GST control)"
same,binding signal,CRX,"1.41 fold enrichment (6-mer frequency, TF over GST control)"
same,binding signal,ETV1,"1.14 fold enrichment (6-mer frequency, TF over GST control)"
same,binding signal,ERF,"1.13 fold enrichment (6-mer frequency, TF over GST control)"
same,binding signal,ETV3L,"1.14 fold enrichment (6-mer frequency, TF over GST control)"
same,binding signal,ETS2,"1.08 fold enrichment (6-mer frequency, TF over GST control)"
same,binding signal,SPDEF,"1.07 fold enrichment (6-mer frequency, TF over GST control)"
same,binding signal,ETV7,"1.11 fold enrichment (6-mer frequency, TF over GST control)"
same,binding signal,ELF5,"1.11 fold enrichment (6-mer frequency, TF over GST control)"
same,binding signal,ETV3,"1.08 fold enrichment (6-mer frequency, TF over GST control)"
same,binding signal,ETV6,"1.08 fold enrichment (6-mer frequency, TF over GST control)"
